# Laboratory results taken from paper PMC7862700, “An all-to-all approach to the identification of sequence-specific readers for epigenetic DNA modifications on cytosine”.
# Assays:
# Test in all cases: DAPPL (digital affinity profiling via proximity ligation, sequencing); 10 mM Tris-HCl pH 7.5, 50 mM NaCl, 1 mM DTT, 4% glycerol, room temperature, 30 min; GST-TFs on glutathione beads, 16-mer random dsDNA library, 0.1% formaldehyde crosslink after washing; high values mean tight binding
# FLI1 = molecular target: T1, FLI1 (Homo sapiens, UniProt Q01543 1-452); details: protein: recombinant; tags: N-terminal GST; dsDNA, one strand shown
# T1 sequence: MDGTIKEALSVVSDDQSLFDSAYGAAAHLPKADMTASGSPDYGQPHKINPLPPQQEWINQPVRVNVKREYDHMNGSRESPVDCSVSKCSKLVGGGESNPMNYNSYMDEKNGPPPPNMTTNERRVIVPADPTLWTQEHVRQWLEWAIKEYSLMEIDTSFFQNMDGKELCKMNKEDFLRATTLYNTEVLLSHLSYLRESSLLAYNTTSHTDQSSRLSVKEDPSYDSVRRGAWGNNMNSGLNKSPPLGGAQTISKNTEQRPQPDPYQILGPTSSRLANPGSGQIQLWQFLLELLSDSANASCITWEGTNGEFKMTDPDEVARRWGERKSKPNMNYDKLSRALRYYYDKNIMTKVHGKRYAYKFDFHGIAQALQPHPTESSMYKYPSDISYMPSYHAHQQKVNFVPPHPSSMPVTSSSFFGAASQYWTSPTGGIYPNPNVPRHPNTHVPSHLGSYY
# Procedure, shortened: (§1)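 Pools of DNA-barcoded human transcription factors, expressed in yeast as GST fusions on glutathione beads and combined with a tag-only sample, were incubated with 200 nmole of a 16-mer random double-stranded DNA library. Incubation took 30 min at room temperature in Tris/NaCl/DTT/glycerol buffer and was followed by washing, 0.1% formaldehyde crosslinking, proximity ligation (BsaI/T4 ligase, 1 h, 37 °C), PCR amplification and sequencing on an Illumina NextSeq500. Binding signal is the ratio of a hexamer's read frequency for a factor to its frequency for the tag-only sample.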
# ELK1 = molecular target: T2, ELK1 (Homo sapiens, UniProt P19419 1-428); details: protein: recombinant; tags: N-terminal GST; dsDNA, one strand shown
# T2 sequence: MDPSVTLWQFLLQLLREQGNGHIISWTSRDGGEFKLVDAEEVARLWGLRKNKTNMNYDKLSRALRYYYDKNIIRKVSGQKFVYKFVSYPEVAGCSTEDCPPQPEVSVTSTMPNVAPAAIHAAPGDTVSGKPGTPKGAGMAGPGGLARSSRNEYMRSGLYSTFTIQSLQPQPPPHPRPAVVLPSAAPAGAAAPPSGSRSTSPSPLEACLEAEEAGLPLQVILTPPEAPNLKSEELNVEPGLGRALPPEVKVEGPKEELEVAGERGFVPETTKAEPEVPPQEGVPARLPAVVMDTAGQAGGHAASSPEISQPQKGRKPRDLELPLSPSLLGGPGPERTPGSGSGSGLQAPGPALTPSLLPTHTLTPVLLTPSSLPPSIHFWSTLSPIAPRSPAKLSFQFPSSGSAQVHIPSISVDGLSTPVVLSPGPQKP
# Procedure, shortened: as §1
# GABPA = molecular target: T3, GABPA (Homo sapiens, UniProt Q06546 1-454); details: protein: recombinant; tags: N-terminal GST; dsDNA, one strand shown
# T3 sequence: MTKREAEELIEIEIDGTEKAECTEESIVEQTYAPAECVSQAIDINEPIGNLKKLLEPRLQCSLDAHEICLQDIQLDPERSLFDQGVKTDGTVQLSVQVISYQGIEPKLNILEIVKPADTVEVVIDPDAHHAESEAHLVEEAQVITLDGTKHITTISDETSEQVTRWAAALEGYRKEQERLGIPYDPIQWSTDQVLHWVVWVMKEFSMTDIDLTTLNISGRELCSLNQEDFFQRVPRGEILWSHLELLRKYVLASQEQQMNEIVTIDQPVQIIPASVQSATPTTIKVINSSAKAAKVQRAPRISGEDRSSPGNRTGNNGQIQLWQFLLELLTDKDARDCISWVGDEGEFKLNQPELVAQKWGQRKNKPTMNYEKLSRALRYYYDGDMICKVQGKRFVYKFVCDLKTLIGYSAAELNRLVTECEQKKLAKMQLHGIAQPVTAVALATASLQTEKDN
# Procedure, shortened: as §1
# ERG = molecular target: T4, ERG (Homo sapiens, UniProt P11308 1-479); details: protein: recombinant; tags: N-terminal GST; dsDNA, one strand shown
# T4 sequence: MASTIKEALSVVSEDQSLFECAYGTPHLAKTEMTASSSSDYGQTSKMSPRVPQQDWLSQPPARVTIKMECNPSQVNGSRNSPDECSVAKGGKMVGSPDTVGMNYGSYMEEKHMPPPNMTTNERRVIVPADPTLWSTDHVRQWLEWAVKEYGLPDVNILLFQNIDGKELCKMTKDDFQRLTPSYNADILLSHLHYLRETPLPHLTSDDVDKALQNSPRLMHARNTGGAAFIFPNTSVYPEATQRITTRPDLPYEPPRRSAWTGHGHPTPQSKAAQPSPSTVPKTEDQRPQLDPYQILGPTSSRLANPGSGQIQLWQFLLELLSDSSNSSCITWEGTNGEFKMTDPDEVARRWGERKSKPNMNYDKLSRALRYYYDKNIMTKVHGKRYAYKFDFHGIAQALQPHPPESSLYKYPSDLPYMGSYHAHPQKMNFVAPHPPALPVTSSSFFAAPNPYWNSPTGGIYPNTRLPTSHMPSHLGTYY
# Procedure, shortened: as §1
# ELF1 = ELF1 (Homo sapiens, UniProt P32519 1-619); details: protein: recombinant; tags: N-terminal GST; dsDNA, one strand shown
# Procedure, shortened: as §1
# EHF = molecular target: T5, EHF (Homo sapiens, UniProt Q9NZC4 1-300); details: protein: recombinant; tags: N-terminal GST; dsDNA, one strand shown
# T5 sequence: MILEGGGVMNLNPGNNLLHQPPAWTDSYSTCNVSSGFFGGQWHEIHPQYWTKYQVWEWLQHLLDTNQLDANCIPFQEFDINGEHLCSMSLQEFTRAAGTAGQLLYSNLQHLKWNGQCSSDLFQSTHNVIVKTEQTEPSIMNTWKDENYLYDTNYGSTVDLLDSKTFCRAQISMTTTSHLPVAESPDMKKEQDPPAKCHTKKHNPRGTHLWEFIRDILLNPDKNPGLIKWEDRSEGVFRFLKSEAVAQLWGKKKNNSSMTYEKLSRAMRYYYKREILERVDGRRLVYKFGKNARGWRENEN
# Procedure, shortened: as §1
# SPI1 = SPI1 (Homo sapiens, UniProt P17947 1-270); details: protein: recombinant; tags: N-terminal GST; dsDNA, one strand shown
# Procedure, shortened: as §1
# SPIB = SPIB (Homo sapiens, UniProt Q01892 1-262); details: protein: recombinant; tags: N-terminal GST; dsDNA, one strand shown
# Procedure, shortened: as §1
# ELK3 = molecular target: T6, ELK3 (Homo sapiens, UniProt P41970 1-407); details: protein: recombinant; tags: N-terminal GST; dsDNA, one strand shown
# T6 sequence: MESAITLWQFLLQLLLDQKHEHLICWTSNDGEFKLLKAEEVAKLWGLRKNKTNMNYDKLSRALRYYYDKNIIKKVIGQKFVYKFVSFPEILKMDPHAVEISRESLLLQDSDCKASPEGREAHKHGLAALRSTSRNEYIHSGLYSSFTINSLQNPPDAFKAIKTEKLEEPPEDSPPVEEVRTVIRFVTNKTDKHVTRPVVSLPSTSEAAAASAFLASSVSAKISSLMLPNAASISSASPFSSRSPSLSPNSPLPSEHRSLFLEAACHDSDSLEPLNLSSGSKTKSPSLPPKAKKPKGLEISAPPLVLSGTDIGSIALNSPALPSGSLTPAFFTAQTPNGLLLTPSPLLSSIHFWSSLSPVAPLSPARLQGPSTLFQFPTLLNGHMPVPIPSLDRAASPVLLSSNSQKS
# Procedure, shortened: as §1
# FEV = molecular target: T7, FEV (Homo sapiens, UniProt Q99581 1-238); details: protein: recombinant; tags: N-terminal GST; dsDNA, one strand shown
# T7 sequence: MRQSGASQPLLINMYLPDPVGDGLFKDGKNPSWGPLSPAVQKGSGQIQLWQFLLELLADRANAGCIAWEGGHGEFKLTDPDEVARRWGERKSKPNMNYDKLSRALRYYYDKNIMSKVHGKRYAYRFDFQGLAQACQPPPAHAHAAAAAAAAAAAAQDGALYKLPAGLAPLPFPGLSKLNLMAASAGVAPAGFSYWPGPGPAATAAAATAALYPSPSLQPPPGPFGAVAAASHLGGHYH
# Procedure, shortened: as §1
# ETV5 = ETV5 (Homo sapiens, UniProt P41161 1-510); details: protein: recombinant; tags: N-terminal GST; dsDNA, one strand shown
# Procedure, shortened: as §1
# HSF1 = HSF1 (Homo sapiens, UniProt Q00613 1-529); details: protein: recombinant; tags: N-terminal GST; chain copies: 3; dsDNA, one strand shown
# Procedure, shortened: as §1
# SPIC = molecular target: T8, SPIC (Homo sapiens, UniProt Q8N5J4 1-248); details: protein: recombinant; tags: N-terminal GST; dsDNA, one strand shown
# T8 sequence: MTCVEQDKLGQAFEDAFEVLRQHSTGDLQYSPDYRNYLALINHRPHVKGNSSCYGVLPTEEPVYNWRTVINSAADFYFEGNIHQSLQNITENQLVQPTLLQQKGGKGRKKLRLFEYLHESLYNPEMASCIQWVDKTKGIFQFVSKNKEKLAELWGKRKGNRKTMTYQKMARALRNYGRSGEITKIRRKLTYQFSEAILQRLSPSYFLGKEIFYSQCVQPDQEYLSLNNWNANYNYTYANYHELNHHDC
# Procedure, shortened: as §1
# ELF4 = ELF4 (Homo sapiens, UniProt Q99607 1-663); details: protein: recombinant; tags: N-terminal GST; dsDNA, one strand shown
# Procedure, shortened: as §1
# ELK4 = molecular target: T9, ELK4 (Homo sapiens, UniProt P28324-2 1-405); details: protein: recombinant; tags: N-terminal GST; dsDNA, one strand shown
# T9 sequence: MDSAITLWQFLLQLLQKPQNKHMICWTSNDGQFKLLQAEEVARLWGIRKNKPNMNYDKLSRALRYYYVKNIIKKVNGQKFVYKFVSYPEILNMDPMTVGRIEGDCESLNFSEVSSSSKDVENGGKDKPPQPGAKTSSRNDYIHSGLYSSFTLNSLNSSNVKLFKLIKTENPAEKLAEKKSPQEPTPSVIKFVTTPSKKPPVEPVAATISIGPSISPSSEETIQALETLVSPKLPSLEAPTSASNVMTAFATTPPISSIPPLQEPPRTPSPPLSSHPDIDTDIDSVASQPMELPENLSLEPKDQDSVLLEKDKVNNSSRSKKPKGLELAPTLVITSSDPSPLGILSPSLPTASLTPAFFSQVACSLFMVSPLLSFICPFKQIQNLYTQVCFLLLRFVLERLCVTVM
# Procedure, shortened: as §1
# ETV2 = molecular target: T10, ETV2 (Homo sapiens, UniProt O00321 1-342); details: protein: recombinant; tags: N-terminal GST; dsDNA, one strand shown
# T10 sequence: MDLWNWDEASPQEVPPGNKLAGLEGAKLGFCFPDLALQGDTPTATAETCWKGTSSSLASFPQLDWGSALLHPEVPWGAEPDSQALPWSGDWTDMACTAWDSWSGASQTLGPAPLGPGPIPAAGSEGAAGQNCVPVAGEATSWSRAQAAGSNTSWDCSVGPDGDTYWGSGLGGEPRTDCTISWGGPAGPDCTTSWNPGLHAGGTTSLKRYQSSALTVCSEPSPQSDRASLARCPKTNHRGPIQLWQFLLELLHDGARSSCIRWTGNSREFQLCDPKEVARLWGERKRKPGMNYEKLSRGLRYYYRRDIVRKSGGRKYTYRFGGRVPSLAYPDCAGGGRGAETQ
# Procedure, shortened: as §1
# ELF3 = molecular target: T11, ELF3 (Homo sapiens, UniProt P78545 1-371); details: protein: recombinant; tags: N-terminal GST; dsDNA, one strand shown
# T11 sequence: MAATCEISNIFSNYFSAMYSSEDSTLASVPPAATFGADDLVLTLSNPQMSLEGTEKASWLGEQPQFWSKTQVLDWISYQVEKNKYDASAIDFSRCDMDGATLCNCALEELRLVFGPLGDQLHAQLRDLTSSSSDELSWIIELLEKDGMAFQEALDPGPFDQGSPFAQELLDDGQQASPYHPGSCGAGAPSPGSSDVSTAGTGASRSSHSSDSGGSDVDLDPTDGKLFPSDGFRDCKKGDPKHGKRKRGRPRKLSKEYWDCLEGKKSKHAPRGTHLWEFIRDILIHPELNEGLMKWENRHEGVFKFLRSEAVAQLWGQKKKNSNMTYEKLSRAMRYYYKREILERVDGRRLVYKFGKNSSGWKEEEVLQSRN
# Procedure, shortened: as §1
# CRX = CRX (Homo sapiens, UniProt O43186 1-299); details: protein: recombinant; tags: N-terminal GST; dsDNA, one strand shown
# Procedure, shortened: as §1
# ETV1 = ETV1 (Homo sapiens, UniProt P50549 1-477); details: protein: recombinant; tags: N-terminal GST; dsDNA, one strand shown
# Procedure, shortened: as §1
# ELF4, sequence (Q99607 whole entry): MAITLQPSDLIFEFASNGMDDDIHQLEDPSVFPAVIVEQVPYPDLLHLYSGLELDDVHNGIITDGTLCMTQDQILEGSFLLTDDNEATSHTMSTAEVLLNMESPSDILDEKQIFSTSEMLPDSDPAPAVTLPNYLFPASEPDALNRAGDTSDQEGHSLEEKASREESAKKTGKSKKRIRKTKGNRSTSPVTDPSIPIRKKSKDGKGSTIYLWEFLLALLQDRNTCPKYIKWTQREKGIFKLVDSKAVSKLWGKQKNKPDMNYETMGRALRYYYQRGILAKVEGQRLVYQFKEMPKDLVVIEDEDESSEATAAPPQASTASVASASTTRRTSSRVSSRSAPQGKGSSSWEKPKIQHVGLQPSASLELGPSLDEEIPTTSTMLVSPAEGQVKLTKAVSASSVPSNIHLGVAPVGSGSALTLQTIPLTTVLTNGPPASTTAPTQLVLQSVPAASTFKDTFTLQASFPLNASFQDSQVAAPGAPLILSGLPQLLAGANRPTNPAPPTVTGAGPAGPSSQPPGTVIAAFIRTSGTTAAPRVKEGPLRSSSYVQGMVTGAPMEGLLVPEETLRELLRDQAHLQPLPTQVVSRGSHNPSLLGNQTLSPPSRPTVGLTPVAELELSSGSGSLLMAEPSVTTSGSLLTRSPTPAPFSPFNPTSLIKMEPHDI
# ETV1, sequence (P50549 whole entry): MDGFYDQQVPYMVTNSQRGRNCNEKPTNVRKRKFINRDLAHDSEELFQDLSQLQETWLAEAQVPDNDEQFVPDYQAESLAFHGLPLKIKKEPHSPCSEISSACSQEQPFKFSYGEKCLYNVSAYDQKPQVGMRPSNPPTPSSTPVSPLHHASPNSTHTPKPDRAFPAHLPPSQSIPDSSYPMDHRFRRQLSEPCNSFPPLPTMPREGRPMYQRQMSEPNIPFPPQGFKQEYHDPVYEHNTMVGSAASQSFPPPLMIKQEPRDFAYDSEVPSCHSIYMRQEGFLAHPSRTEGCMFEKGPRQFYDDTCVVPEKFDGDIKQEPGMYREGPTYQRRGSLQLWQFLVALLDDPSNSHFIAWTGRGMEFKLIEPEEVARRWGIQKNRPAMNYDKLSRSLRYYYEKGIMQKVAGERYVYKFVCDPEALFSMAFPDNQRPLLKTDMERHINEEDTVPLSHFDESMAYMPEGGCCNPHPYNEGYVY
# SPIB, sequence (Q01892 whole entry): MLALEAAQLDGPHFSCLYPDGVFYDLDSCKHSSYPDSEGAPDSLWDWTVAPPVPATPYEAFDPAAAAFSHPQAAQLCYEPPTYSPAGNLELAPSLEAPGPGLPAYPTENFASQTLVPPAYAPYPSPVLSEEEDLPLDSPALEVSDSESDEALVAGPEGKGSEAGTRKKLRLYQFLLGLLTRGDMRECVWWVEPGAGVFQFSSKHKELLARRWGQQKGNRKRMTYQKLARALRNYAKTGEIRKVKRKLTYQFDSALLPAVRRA
# HSF1, sequence (Q00613 whole entry): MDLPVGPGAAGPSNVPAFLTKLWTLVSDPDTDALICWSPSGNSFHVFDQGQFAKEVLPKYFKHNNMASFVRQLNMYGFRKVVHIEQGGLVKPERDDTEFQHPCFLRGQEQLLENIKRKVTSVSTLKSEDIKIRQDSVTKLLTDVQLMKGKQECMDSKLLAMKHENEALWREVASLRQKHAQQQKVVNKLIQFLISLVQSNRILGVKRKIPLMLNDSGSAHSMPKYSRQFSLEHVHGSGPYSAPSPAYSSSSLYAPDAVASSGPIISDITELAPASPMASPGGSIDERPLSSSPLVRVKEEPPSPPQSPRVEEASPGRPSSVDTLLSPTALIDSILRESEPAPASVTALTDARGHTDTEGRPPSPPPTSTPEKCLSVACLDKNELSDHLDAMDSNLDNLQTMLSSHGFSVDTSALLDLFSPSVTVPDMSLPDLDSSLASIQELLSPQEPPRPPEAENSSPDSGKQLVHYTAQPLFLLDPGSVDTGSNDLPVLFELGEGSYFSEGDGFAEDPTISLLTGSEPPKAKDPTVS
# ELF1, sequence (P32519 whole entry): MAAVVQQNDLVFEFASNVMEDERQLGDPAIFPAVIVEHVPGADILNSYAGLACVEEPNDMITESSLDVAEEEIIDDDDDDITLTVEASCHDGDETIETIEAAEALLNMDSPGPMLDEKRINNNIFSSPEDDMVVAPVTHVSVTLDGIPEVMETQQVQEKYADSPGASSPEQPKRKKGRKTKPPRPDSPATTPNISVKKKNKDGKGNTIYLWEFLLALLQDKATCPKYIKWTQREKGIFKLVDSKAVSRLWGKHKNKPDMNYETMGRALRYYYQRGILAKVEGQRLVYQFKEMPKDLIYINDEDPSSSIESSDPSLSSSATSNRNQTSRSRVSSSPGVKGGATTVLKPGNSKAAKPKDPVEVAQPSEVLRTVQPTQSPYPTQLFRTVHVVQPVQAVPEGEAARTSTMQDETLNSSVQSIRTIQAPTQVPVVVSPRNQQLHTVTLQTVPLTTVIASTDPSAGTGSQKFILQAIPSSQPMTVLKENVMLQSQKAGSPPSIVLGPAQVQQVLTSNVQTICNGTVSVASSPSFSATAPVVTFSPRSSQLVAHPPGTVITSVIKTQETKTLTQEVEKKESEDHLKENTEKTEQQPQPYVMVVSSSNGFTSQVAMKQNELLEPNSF
# ETV5, sequence (P41161 whole entry): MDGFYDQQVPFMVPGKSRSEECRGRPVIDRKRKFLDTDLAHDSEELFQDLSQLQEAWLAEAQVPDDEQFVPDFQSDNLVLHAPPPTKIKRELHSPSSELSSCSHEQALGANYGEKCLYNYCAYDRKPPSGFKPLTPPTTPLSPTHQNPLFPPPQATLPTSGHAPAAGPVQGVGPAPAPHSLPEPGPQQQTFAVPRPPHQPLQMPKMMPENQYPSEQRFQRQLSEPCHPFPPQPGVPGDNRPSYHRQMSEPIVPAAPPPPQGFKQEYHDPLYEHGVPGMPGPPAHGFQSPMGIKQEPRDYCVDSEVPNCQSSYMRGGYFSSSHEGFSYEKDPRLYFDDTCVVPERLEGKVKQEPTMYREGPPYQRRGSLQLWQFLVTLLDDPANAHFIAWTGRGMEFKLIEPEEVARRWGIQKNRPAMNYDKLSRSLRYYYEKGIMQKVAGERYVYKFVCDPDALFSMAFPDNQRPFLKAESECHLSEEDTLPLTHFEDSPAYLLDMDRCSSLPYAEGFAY
# CRX, sequence (O43186 whole entry): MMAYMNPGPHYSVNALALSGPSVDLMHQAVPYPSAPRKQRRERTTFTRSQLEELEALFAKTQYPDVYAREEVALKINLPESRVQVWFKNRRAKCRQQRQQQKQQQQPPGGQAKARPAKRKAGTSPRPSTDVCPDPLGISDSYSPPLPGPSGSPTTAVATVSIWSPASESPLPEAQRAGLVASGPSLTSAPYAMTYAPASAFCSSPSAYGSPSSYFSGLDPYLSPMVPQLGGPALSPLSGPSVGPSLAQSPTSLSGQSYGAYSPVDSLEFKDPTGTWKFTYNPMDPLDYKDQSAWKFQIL
sequence,measurement,setting,value
TAGCCT,binding signal,FLI1,"1.27 fold enrichment (6-mer frequency, TF over GST control)"
same,binding signal,ELK1,"1.21 fold enrichment (6-mer frequency, TF over GST control)"
same,binding signal,GABPA,"1.18 fold enrichment (6-mer frequency, TF over GST control)"
same,binding signal,ERG,"1.23 fold enrichment (6-mer frequency, TF over GST control)"
same,binding signal,ELF1,"1.28 fold enrichment (6-mer frequency, TF over GST control)"
same,binding signal,EHF,"1.26 fold enrichment (6-mer frequency, TF over GST control)"
same,binding signal,SPI1,"1.23 fold enrichment (6-mer frequency, TF over GST control)"
same,binding signal,SPIB,"1.2 fold enrichment (6-mer frequency, TF over GST control)"
same,binding signal,ELK3,"1.14 fold enrichment (6-mer frequency, TF over GST control)"
same,binding signal,FEV,"1.26 fold enrichment (6-mer frequency, TF over GST control)"
same,binding signal,ETV5,"1.22 fold enrichment (6-mer frequency, TF over GST control)"
same,binding signal,HSF1,"1.43 fold enrichment (6-mer frequency, TF over GST control)"
same,binding signal,SPIC,"1.17 fold enrichment (6-mer frequency, TF over GST control)"
same,binding signal,ELF4,"1.24 fold enrichment (6-mer frequency, TF over GST control)"
same,binding signal,ELK4,"1.18 fold enrichment (6-mer frequency, TF over GST control)"
same,binding signal,ETV2,"1.22 fold enrichment (6-mer frequency, TF over GST control)"
same,binding signal,ELF3,"1.27 fold enrichment (6-mer frequency, TF over GST control)"
same,binding signal,CRX,"1.53 fold enrichment (6-mer frequency, TF over GST control)"
same,binding signal,ETV1,"1.26 fold enrichment (6-mer frequency, TF over GST control)"
